# Source: PubChem BioAssay AID1259240 (Keith Lab, Institute of Cancer Science, University of …, 2017)
# Activity calls are given as the source filed them. Rule as the data show it: active = fold change mostly below about -2 (no sharp cut-off); inactive = mostly above about -1.8.
# Experiment: modulation of TERT promoter-driven luciferase – cell-based, luciferase reporter, human, primary screen (AID 1259240)
# Conditions: A2780 TERT promoter luciferase reporter, 16 h; at 20 µM, fold versus average of vehicle-only wells
Compound,fold change,outcome
CN(CC(=O)Nc1ccc(Br)cc1)S(=O)(=O)c1ccc2c(c1)CCC(=O)N2,-1.38 (inactive),–
CC(O)C(Nc1ncnc2ccccc12)C(=O)O (centres undefined),-1.06 (inactive),–
O=C(CN1C(=O)COc2ccc(S(=O)(=O)N3CCCCCC3)cc21)N1CCC2(CC1)OCCO2,-1.25 (inactive),–
CCOP(=O)(OCC)C(Nc1ccccc1)c1ccco1 (centres undefined),1.02 (inactive),–
Cc1ccc(Nc2nc3ccccc3n3cnnc23)cc1,1.11 (inactive),–
Cc1noc(C(=O)Nc2cccc(Cl)c2)c1Cl,1.73 (inactive),–
COc1cc(Nc2nc3ccccc3n3cnnc23)cc(OC)c1OC,1.1 (inactive),–
COc1ccc2nc(C)c(C(=O)OCCN(C)C)cc2c1,1.5 (inactive),–
Cc1noc(C(=O)Nc2sc3c(c2C#N)CCC3)c1Cl,1.31 (inactive),–
Cn1nc(-c2ccc(C(=O)N3CCCC3)cc2)c2ccccc2c1=O,1.06 (inactive),–
C=CCNc1nc2c(c(=O)[nH]c(=O)n2C)n1CCOc1ccccc1,-1.07 (inactive),–
C=CCN1C(=O)C2(/C(=C(/O)c3ccccc3)C(=O)C(=O)N2CCCN2CCOCC2)c2ccccc21 (centres undefined),1.29 (inactive),–
Cc1ccc(C2C3=C(CC(C)(C)CC3=O)Nc3ncnn32)cc1 (centres undefined),–,inactive
COc1cc2c(c(OC)c1)C(c1cccc3ccccc13)CC(=O)N2 (centres undefined),-1.05 (inactive),–
CC1Cc2ccccc2N1S(=O)(=O)c1cccc2cccnc12 (centres undefined),-2.15 (active),–
Fc1ccc(-c2ncc3ccccn23)cc1,1.16 (inactive),–
CN1C(=O)/C(=C/c2cn(CC(N)=O)c3ccccc23)c2ccccc21,1.5 (inactive),–
CC(C)c1ccc(NC(=O)Nc2ccc3snnc3c2)cc1,-1.62 (inactive),–
CCOC(=O)N1CCC(Nc2c(N3CCN(c4ccccc4F)CC3)c(=O)c2=O)CC1,-1.13 (inactive),–
O=S1(=O)NC(=NC2CCCCCC2)c2ccccc21,–,inactive

Compound,fold change,outcome
CCOc1ccc2[nH]c(C)c(CN3CC4(C)CC3CC(C)(C)C4)c(=O)c2c1 (centres undefined),-1.96 (inactive),–
Cn1c(=O)cc(SCC(=O)Nc2nc3ccccc3[nH]2)c2ccccc21,-1.01 (inactive),–
O=C(NCCc1c[nH]c2ccccc12)c1cc2ccccn2n1,1.7 (inactive),–
Cc1nn2c(=O)/c(=C/c3ccc(Cl)c(Cl)c3)sc2nc1=O,1.84 (inactive),–
CN1C(=O)C(O)(CC(=O)c2ccccc2O)c2cc(Br)ccc21 (centres undefined),1.07 (inactive),–
COc1cc(-c2nc3s/c(=C\c4ccccc4Br)c(=O)n3n2)cc(OC)c1OC,1.02 (inactive),–
CC(=O)NC1=NN(C(C)=O)C2(S1)C(=O)N(C)c1ccccc12 (centres undefined),-1.23 (inactive),–
CS(=O)(=O)N1N=C(c2cccs2)CC1c1ccccc1F (centres undefined),-1.2 (inactive),–
Nc1nc(SCC(=O)c2ccc(O)cc2O)n[nH]1,-1.59 (inactive),–
Cc1[nH]n(-c2nc3ccccc3[nH]2)c(=O)c1C=Nc1ccc(F)cc1,–,inactive
Cn1c(=O)c2c(SCC(=O)Nc3ccc([N+](=O)[O-])cc3)nc(-c3ccc(F)cc3)nc2n(C)c1=O,1.08 (inactive),–
Cc1ccc2oc(-c3cc(NC(=O)c4ccc5c(c4)OCCO5)ccc3O)nc2c1,–,active
CCc1cccc(Nc2nc3ccccc3n3nnnc23)c1,-12.7 (active),–
CCOC(=O)CSc1nnc(-c2c[nH]c3ccccc23)n1CCOC,–,inactive
CC(=O)c1ccc2c(c1)c1ccccc1n2C,-3.04 (active),–
O=C(CC1(O)C(=O)Nc2ccc(Br)cc21)c1cccs1 (centres undefined),-6.1 (active),–
NC(=O)C1CCN(C(=O)CN2C(=O)COc3ccc(S(=O)(=O)N4CCCC4)cc32)CC1,1.05 (inactive),–
CCOc1cc(C2CC(=O)Nc3cc4c(cc32)OCCO4)ccc1O (centres undefined),-1 (inactive),–
C=CCN1CN=C(NS(=O)(=O)c2ccc(C)cc2)NC1,-1.75 (inactive),–
